Assay results: ChEMBL document CHEMBL3988442, “University of Dundee, Small-Polar-MMV Screening Library” (2021)
Entries with a potency or affinity are not part of this list.

Each compound was assayed against Protein translocase subunit SecA (Escherichia coli (strain K12)) (UniProt P10408) (assay: Assay to Identify E. coli SecA ATPase Inhibitors). Conditions: 30 µM.
Type: functional
Set-up: scale not given: direction of the effect not stated beside the values

Sequence of Protein translocase subunit SecA (Escherichia coli (strain K12)) (P10408 whole entry): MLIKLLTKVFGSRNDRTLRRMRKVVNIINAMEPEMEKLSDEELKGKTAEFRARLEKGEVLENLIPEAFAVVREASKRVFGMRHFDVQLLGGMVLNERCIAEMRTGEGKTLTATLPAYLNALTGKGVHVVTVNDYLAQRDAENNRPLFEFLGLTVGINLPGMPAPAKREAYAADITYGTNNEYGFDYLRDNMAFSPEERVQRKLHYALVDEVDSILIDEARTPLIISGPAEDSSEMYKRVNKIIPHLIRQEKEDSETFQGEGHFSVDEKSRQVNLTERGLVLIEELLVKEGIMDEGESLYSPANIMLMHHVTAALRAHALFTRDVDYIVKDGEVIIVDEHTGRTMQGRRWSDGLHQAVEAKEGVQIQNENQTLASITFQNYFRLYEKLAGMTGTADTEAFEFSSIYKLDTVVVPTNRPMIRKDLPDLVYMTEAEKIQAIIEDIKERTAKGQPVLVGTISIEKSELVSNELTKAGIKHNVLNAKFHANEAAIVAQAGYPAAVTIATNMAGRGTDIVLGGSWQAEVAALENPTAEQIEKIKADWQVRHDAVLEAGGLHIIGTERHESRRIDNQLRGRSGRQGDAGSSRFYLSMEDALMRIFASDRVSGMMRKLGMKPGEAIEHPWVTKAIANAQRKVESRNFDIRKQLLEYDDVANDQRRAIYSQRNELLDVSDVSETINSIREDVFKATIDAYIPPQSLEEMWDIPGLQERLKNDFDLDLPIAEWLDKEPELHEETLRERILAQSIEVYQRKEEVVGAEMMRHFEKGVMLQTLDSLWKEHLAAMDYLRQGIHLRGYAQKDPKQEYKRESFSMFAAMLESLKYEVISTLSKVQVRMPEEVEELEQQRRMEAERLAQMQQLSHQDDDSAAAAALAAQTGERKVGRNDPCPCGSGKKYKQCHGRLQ

Structure (SMILES)	Percent Effect [%]
COc1ccccc1CN1CCC2(CC1)CC(Oc1ccccn1)CO2 (stereo not given)	-0.474
CC(C)Nc1nc(N2CCOCC2)nc2c1CN(CC(=O)N(C)C)CC2	-9.2
c1ccc(CCN2CCN(c3ccc4nncn4n3)CC2)nc1	-3.09
COc1cccc(CCNC(=O)CN2CCN(C)CC2C)c1 (stereo not given)	-1.66
CC(=O)N1CCC(Oc2ccc(C#N)cn2)CC1	-4.01
COc1cccc(CCC(=O)N2CCCCC2Cn2cccn2)c1 (stereo not given)	-4.9
Cc1scc(C(=O)N2CCC3(CC(=O)NC3=O)C2)c1-c1ccccc1 (stereo not given)	-2.27
CCc1csc(C2CCCN(C(=O)c3ccc(OC)nn3)C2)n1 (stereo not given)	-6.61
CN(C)S(=O)(=O)c1ccc(CN2CCCC2c2ccccc2)o1 (stereo not given)	-4.81
Clc1cc(CN2CCCC2Cn2cncn2)c2ncccc2c1 (stereo not given)	-4.67
C=C(C)CN(Cc1cccc(O)c1)C1CCC(O)CC1 (stereo not given)	-4.6
CCn1c(N)nc2cc(C(=O)NCc3ccccc3Cl)cnc21	-5.22
CCOCC1CN(S(C)(=O)=O)Cc2cnn(C)c21 (stereo not given)	-0.898
c1ccc(OC[C@]23COC[C@H]2CN(c2ncccn2)C3)nc1	0.189
CCCC(=O)NCc1cc(Br)c(OC)c(OC)c1	-2.9
CCc1csc(C2CCCN(C(=O)c3ccnc(N(C)C)c3)C2)n1 (stereo not given)	-1.95
Cc1ccsc1-c1nnc(C2CCN(Cc3ccc(F)cc3)CC2)o1	-4.79
CC(NC(N)=O)C(=O)N(C)CCCc1cc(-c2ccccc2)no1 (stereo not given)	-3.18
Cc1cccc(C(=O)NCCCN2CCN(c3ccccc3)CC2)c1	-2.4
CC1CCCCN1CCNC(=O)c1ccn(-c2ccc(F)cc2)n1 (stereo not given)	-2.64

Structure (SMILES)	Percent Effect [%]
Cc1noc(C)c1CN1CC2(CCN(C(=O)c3cscn3)CC2)CC1=O	-5.65
O=C(NCc1ccccn1)NC1CCOc2ccccc21 (stereo not given)	-4.23
COc1ccc(CN2C[C@@H](OCc3ccccn3)[C@H]3COC[C@H]32)cc1	-4.56
Cc1cnn(CC2CCCN2Cc2nc3ccccc3nc2C)c1 (stereo not given)	-2.22
Cn1cc(C2CCCN2CCCc2nc(-c3cccs3)no2)cn1 (stereo not given)	-0.777
O=C(Nc1cccc(OCc2ccc(F)cc2)c1)C1COCCO1 (stereo not given)	-4.66
O=C(C1CCCc2[nH]ncc21)N1CCCCCC1 (stereo not given)	-3.72
CN(C)S(=O)(=O)N1CCC(Oc2ccc(C#N)cn2)CC1	-4.11
O=C(c1cccc2cccnc12)N1CCCN(c2cccnn2)CC1	-6.9
CC(NC(=O)NCc1cccnc1N1CCCCC1)c1nccs1 (stereo not given)	-4.11
CCS(=O)(=O)c1ccccc1N1CCC(NC(=O)NC2CCCC2)CC1	-5.55
Cc1nc(CN2CCN(CC(=O)Nc3c(C)cccc3C)CC2)no1	-3.96
Fc1ccc2c(c1)C(NCc1nnc3n1CCCCC3)CCCO2 (stereo not given)	-2.96
Cc1cc(N2CCN(Cc3ccc(-c4cc[nH]n4)o3)CC2)cc(C)n1	-5.81
COc1cc(C)nc(N2CCN(C(=O)CCc3cscn3)CC2)n1	1.16
O=C(NCC1CC1)[C@H]1CC[C@@H]2[C@@H](CCN2Cc2ccoc2)O1	-9.56
Cc1noc(C)c1C(=O)N(C)Cc1nc(-c2ccccn2)no1	-7.17
CNc1nc(CNC(=O)Nc2ccccc2-c2noc(C)n2)cs1	-1.81
Cc1nnc2n1CCN(C(=O)c1cc(Cl)c[nH]1)C2	-3.51
CCn1cc2c(n1)CN(CC1CC1)CC2COCC1CC1 (stereo not given)	-2.46
